# Screens deposited in PubChem BioAssay by National Center for Advancing Translational Sciences (NCATS).
# Many of the other results were omitted from the sample, so hits are more common in it than they were.
# RE007 growth inh: less growth of the S. pombe RE007 Vpr strain | S. pombe RE007 Vpr strain, BacTiter-Glo ATP luminescence, 24 h | Potency, µM (series often up to 92.2 µM), most hits filed as inhibitors | actives 0.21% (n = 360,000) | AID 651644; active = well fitted falling curve with a large enough effect; inconclusive = small, poorly fitted or top-dose-only effect; inactive = no such curve, though single readings can be large or run the other way; also: nearly all actives have a fitted effect of over 50% in size
#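 Fission yeast RE007 carrying one integrated HIV-1 vpr copy, seeded at OD 0.01 in PMG+AL medium with 23 nL pinned compound. Grown 24 h at 30 degrees; viability read by BacTiter-Glo luminescence after 5 min.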
# LmPK inh: blocks Leishmania mexicana pyruvate kinase activity. Q27686. purified LmPK, Kinase-Glo ATP luminescence, 1 h. Potency, µM (highest dose often 57.5 µM), most hits filed as inhibitors. actives 0.37% (n = 290,000)
# Target sequence (Q27686 whole entry, looked up): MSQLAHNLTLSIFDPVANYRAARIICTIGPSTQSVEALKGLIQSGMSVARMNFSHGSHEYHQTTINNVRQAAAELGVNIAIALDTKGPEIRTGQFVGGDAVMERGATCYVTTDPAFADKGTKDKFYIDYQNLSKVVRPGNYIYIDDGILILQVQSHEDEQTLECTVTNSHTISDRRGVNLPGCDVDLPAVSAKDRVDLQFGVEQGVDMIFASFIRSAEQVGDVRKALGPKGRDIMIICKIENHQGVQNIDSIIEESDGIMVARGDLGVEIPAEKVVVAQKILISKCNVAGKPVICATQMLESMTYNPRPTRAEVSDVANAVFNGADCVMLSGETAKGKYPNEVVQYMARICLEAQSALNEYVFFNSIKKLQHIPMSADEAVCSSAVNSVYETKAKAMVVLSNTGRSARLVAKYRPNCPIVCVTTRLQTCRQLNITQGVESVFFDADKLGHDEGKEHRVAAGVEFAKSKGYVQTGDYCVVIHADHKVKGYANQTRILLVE
#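 Pyruvate kinase activity monitored as ATP production (luciferase luminescence). Conditions: 0.1 nM enzyme, 0.5 mM PEP, 0.1 mM ADP, 1 h, RT; normalized against uninhibited and no-enzyme wells.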
# TbPYK inhibitor: T. brucei pyruvate kinase inhibition | TbPYK enzyme, Kinase-Glo Plus ATP luminescence, 45 min | Potency, µM (titrated, usually from 76.8 µM), most hits filed as inhibitors | actives 0.12% (n = 410,000); also: nearly all actives have a fitted effect of over 50% in size
#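 ADP (130 uM final) triggers the TbPYK reaction after compound addition; incubation is 45 min at room temperature. Kinase-Glo Plus is then added and luminescence imaged. Normalized data are fitted to concentration-effect curves.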
# Giardia FBPA inh: blocks Giardia fructose-bisphosphate aldolase activity | A8B2U2 | purified Giardia FBPA | Potency, µM (doses to about 59.6 µM), usual class: inhibitors | actives 0.71% (n = 290,000) | AID 2451; also: nearly all actives have a fitted effect of over 55% in size
#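 40 nM FBPA preincubated 10 min at RT with compound (up to 57.5 uM final), then substrate plus GAPDH/TPI/NAD/arsenate coupling and diaphorase/resazurin added. Fluorescence read after 20 min at RT, 525/598 nm.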
# Shiga inhibitor: blocks Shiga toxin action in Vero cells; Vero cells, Shiga toxin protein synthesis inhibition reporter; actives 9.2% (n = 290,000); inhibition, % at 38.7 µM; in the data active = inhibition mostly above about 28%, no sharp cut-off; inactive = mostly below about 43%
# Cycloheximide cs: counter-screen for Shiga toxin inhibitors: cycloheximide protein synthesis inhibition; max response, %; cell reporter, cycloheximide protein synthesis inhibition counterscreen; actives 12% (n = 300,000); AID 2314; in the data active = max response mostly above about 13%, no sharp cut-off; inactive = mostly below about 14%; also: read at 38.3 µM for the half of the compounds with a filed dose
# A number is an active result; i = inactive; ? = inconclusive; nt = not tested or not shown; [ ] = remark or other dose. Unless noted, calls follow the shape of the dose curve; as a rule, active = well fitted curve in the direction sought with a large enough effect; inconclusive = small, poorly fitted or top-dose-only effect, or another doubt; inactive = no such curve, though single readings can be large; an effect the other way counts as inactive or inconclusive.
SMILES,RE007 growth inh,LmPK inh,TbPYK inhibitor,Giardia FBPA inh,Shiga inhibitor,Cycloheximide cs
Cc1noc(/C=C/c2ccco2)c1S(=O)(=O)N1CCC(C(=O)Nc2ccc(F)cc2F)CC1,nt,nt,i,nt,nt,nt
CC(=O)NCCC(=O)N1CCCC(CNC(=O)c2ccc(-c3ccccc3)cc2)C1 (centres undefined),i,i,i,i,i,14.6
COc1ccc(/C=C/C(=O)OCC(=O)Nc2cc(S(=O)(=O)N(C)C)ccc2Cl)cc1,i,i,i,i,58,13
Cc1c2c(nc3c(C(=O)NC4CC4)cnn13)CCCC2,i,i,i,i,113,35
COc1cc(OC)c2c(C)c(CC(=O)NCc3ccccc3OC)c(=O)oc2c1,nt,nt,i,nt,nt,nt
Cc1ccnc(NC(=O)c2cc3c(=O)oc4ccc(C)cc4c3s2)c1,i,i,i,i,i,i
Cc1cc(Sc2nnc(/N=C/N(C)C)s2)c2ccccc2n1,i,i,i,i,i,i
COC(=O)c1ccc(NC(=O)c2cccc(C)c2)cc1,i,i,i,i,i,18.9
CC(=O)N1CC=CC1(C)C(=O)NCC1CC1 (centres undefined),nt,nt,nt,i,nt,nt
COc1ccc(NC(=O)CN(C)S(=O)(=O)c2ccc3c(c2)c(=O)n(C)c(=O)n3C)cc1,i,i,i,nt,i,i
CCOC(=O)c1cc(-c2ccc(OC)cc2OC)nn1-c1ccc(C(=O)O)cc1,i,i,i,i,i,21
COc1cccc(NC(=O)C2CCCC2)c1,i,nt,i,nt,nt,nt
COc1ccccc1OCCCn1c(=O)sc2ccccc21,?,i,i,i,i,28.3
CCn1c(=O)c2[nH]c(SC)nc2n(CC)c1=O,i,nt,i,nt,nt,nt
O=c1cc(-c2ccc(C3CCCCC3)cc2)[nH][nH]1,i,i,i,i,i,21.8
CN1CCN(/N=C/c2ccc(Cl)c(Cl)c2)CC1,?,i,i,i,84,38
O=C(NC(=S)Nc1ccc2c(c1)OCO2)c1ccccc1,i,i,i,i,102.0,47.1
CCN(CC)C(=O)Cn1cc(/C=C2\C(=O)NC(=O)N(c3ccccc3F)C2=O)c2ccccc21,i,i,i,i,i,8.5
O=C(CCN1C(=O)c2ccccc2S1(=O)=O)Nc1nc2c(s1)CCCC2,i,i,i,i,122.0,17.8
COCCNC(=O)Cn1nc(-c2ccc(C)cc2)ccc1=O,i,i,i,i,i,i
Cc1cc(Nc2cccc(Cl)c2C)n2nc(Cc3ccccc3)nc2n1,nt,nt,i,nt,nt,nt
COc1cc(/C=N/Nc2ccc(Cl)c(C(=O)O)c2)ccc1OC(=O)c1cccs1,i,i,i,i,i,i
CCOc1ccc2nc(SCC(=O)c3ccccc3)sc2c1,i,i,i,i,91,43
FC(F)(F)c1cccc(N2CCc3cn[nH]c32)c1,?,i,i,i,32,23
COc1cc(/C=N/N(C)c2ccccc2)ccc1O,i,i,i,i,88,31
SMILES,RE007 growth inh,LmPK inh,TbPYK inhibitor,Giardia FBPA inh,Shiga inhibitor,Cycloheximide cs
COCCN1CCN(C(=O)c2cc(COc3ccc(F)c(F)c3)on2)CC1,i,i,i,nt,i,27
COc1ccccc1CNc1ncnc2onc(-c3ccc(F)cc3)c12,nt,nt,i,nt,nt,nt
CC(O)c1cccc2cc(C(O)CNC(C)(C)C)oc12 (centres undefined),nt,nt,nt,i,i,i
CC(=O)c1cccc(CN2CCC(n3nccc3NC(=O)c3ccc4c(c3)OCO4)CC2)c1,i,i,i,nt,i,i
CN(C)S(=O)(=O)N1CCC(Oc2ccc(C(=O)NCC(C)(C)CO)cc2)CC1,i,i,i,i,i,i
CC(=O)c1cccc(NC(=O)Cc2noc3ccccc23)c1,nt,nt,i,nt,nt,nt
COc1ccc(OC)c(NCc2cccn2-c2nnc(N3CCCCC3)s2)c1,nt,nt,i,nt,nt,nt
COc1ccc(CCNc2ncnc3cc(OC)c(OC)cc23)cc1OC,i,i,i,i,i,i
CCCS(=O)(=O)N1CCCC(C(=O)NCCOC)C1 (centres undefined),nt,nt,i,nt,nt,nt
Cn1cccc1/C=C(/C#N)c1ccc(F)cc1,i,i,i,i,i,26
